Data on 27 compounds can be found in PubChem BioAssay (EPA / NIEHS).

Inconclusive results are not listed. Calls of active or inactive are those of the source. Rule for the calls: active = hit-call score of the fitted dose curve at least 0.9, where 1 is the maximum; inconclusive = response in the unintended direction; inactive = score below 0.9.

Broad substrate specificity ATP-binding cassette transporter ABCG2 (Homo sapiens), sequence (Q9UNQ0 whole entry, looked up): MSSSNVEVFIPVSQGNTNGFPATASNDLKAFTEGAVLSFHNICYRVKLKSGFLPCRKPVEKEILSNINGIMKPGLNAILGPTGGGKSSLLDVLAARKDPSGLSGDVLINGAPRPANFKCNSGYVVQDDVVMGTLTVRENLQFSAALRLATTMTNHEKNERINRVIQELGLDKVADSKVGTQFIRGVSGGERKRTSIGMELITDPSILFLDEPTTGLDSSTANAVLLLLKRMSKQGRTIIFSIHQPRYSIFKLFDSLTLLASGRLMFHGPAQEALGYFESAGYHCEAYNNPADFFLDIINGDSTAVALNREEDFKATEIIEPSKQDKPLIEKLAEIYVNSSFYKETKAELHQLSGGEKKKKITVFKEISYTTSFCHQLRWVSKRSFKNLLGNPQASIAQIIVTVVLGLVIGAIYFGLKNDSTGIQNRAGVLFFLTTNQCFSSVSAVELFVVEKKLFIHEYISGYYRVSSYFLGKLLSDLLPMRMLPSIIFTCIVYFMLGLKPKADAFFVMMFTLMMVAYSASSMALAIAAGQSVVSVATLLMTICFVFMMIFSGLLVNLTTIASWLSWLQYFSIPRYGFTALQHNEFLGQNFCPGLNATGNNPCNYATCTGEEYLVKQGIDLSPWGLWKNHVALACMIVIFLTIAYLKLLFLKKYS

Read-out in the experiment: Broad substrate specificity ATP-binding cassette transporter ABCG2 (Homo sapiens) (UniProt Q9UNQ0)
Put plainly: CLD_ABCG2_6hr: CellzDirect (CLD) Gene Expression Assay for ABC Transporter (ABCG2) at 6 hours (AID 2283660). Summed up:
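ABCG2 mRNA induction measured by qNPA chemiluminescence in human primary hepatocyte cultures, 6 h post-dose. Chemicals tested at several concentrations against a 0.2% DMSO vehicle; positive-direction fit relative to DMSO.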
`COP(=O)(OC)C(O)C(Cl)(Cl)Cl` (configuration not stated): the outcome was inactive. Still for that read-out and setting: the entry for `Nc1c(Cl)cc([N+](=O)[O-])cc1Cl` is “inactive”; for `CC(C)[C@H](C(=O)O[C@H](C#N)c1cccc(Oc2ccccc2)c1)c1ccc(Cl)cc1` it is “inactive”. The same measure, in the same setting: the value for `CC(C)N(C(=O)SCC(Cl)=C(Cl)Cl)C(C)C` was “inactive”.

On to `CC[C@H](C)[C@H]1O[C@]2(C=C[C@@H]1C)C[C@@H]1C[C@@H](C/C=C(\C)[C@@H](O[C@H]3C[C@H](OC)[C@@H](O[C@H]4C[C@H](OC)[C@@H](NC)[C@H](C)O4)[C@H](C)O3)[C@@H](C)/C=C/C=C3\CO[C@@H]4[C@H](O)C(C)=C[C@@H](C(=O)O1)[C@]34O)O2`, for which the AC50 is 29.5 µM (active). As for `COc1ccc(C(=CC(=O)N2CCOCC2)c2ccc(Cl)cc2)cc1OC`, the compound was classed as inactive. Same read-out and setting: the value for `C[N+]1(C)CCCCC1` was “inactive”; that for `CC(COc1ccc(Oc2ccccc2)cc1)Oc1ccccn1` (configuration not stated) was “inactive”. The same measure, in the same setting: the entry for `CCOP(=O)(OCC)Oc1cc(C)nc(C(C)C)n1` is “inactive”; for `C#CC(C)(C)NC(=O)c1cc(Cl)cc(Cl)c1` it is “inactive”; for `CCOP(=S)(OCC)SCCSCC` it is “inactive”. With `CC(Oc1cccc(Cl)c1)C(=O)O` (configuration not stated), the result was inactive. Regarding `CSc1nnc(C(C)(C)C)c(=O)n1N`, the compound was called inactive. The same measure, in the same setting: the value for `O=C(O)c1cc(Oc2ccc(C(F)(F)F)cc2Cl)ccc1[N+](=O)[O-]` was “inactive”. Turning to `COc1cc(OC)nc(Sc2cccc(Cl)c2C(=O)O)n1`, the compound was called inactive. On the same count and under the same terms, the entry for `CN1COCN(Cc2cnc(Cl)s2)C1=N[N+](=O)[O-]` is “inactive”; for `CCCCSP(=O)(SCCCC)SCCCC` it is “inactive”; for `CNc1cnn(-c2cccc(C(F)(F)F)c2)c(=O)c1Cl` it is “inactive”. Same read-out and setting: the value for `CCc1cccc(CC)c1N(COC)C(=O)CCl` was “inactive”; that for `CC(C)=CC1C(C(=O)OCN2C(=O)C3=C(CCCC3)C2=O)C1(C)C` (configuration not stated) was “inactive”. On the same count and under the same terms, the value for `CCCOc1nn(C(=O)NS(=O)(=O)c2ccccc2C(=O)OC)c(=O)n1C` was “inactive”. In the case of `CC(=NC#N)N(C)Cc1ccc(Cl)nc1`, the compound was classed as inactive. Same read-out and setting: the value for `Cc1ccn2nc(S(=O)(=O)Nc3c(F)cccc3F)nc2n1` was “inactive”; that for `CCCCOC(=O)c1ccccc1C(=O)O` was “inactive”. On to `CC1=NNC(=O)N(/N=C/c2cccnc2)C1`, for which the outcome was inactive.

For `COP(=O)(OC)OC(Br)C(Cl)(Cl)Br` (configuration not stated), the compound was classed as inactive. With `CNC(=O)ON=C(SC)C(=O)N(C)C`, the call was inactive.

One may read the AC50 as the concentration giving half of the maximal activity seen.
